Assay [1] addresses T1, Mitogen-activated protein kinase 12 (Homo sapiens) (UniProt P53778).
T1 sequence (whole entry): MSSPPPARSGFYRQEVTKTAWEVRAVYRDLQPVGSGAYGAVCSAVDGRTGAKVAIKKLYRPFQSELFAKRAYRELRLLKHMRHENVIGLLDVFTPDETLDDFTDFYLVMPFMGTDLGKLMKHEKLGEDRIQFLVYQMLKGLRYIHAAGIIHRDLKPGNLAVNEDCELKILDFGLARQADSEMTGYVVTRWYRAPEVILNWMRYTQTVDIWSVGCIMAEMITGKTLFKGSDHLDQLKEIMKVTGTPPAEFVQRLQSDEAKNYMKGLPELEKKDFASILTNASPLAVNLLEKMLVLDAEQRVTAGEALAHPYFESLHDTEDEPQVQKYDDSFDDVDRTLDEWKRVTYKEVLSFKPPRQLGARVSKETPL
The conditions noted are these: at 1 µM.

Assay [2] addresses SRSF protein kinase 1 (Homo sapiens) (UniProt Q96SB4). To be noted: at 0.1 µM.
For assay [3] the target is unchanged. The conditions noted are these: at 1 µM.
Assay [4] has as its target Phosphatidylinositol 4,5-bisphosphate 3-kinase catalytic subunit alpha isoform (Homo sapiens) (UniProt P42336). The conditions noted are these: at 0.1 µM.
The target is the same in assay [5]. To be noted: at 1 µM.
For assay [6], the target named is T2, Phosphatidylinositol 4,5-bisphosphate 3-kinase catalytic subunit delta isoform (Homo sapiens) (UniProt O00329).
T2 sequence (whole entry): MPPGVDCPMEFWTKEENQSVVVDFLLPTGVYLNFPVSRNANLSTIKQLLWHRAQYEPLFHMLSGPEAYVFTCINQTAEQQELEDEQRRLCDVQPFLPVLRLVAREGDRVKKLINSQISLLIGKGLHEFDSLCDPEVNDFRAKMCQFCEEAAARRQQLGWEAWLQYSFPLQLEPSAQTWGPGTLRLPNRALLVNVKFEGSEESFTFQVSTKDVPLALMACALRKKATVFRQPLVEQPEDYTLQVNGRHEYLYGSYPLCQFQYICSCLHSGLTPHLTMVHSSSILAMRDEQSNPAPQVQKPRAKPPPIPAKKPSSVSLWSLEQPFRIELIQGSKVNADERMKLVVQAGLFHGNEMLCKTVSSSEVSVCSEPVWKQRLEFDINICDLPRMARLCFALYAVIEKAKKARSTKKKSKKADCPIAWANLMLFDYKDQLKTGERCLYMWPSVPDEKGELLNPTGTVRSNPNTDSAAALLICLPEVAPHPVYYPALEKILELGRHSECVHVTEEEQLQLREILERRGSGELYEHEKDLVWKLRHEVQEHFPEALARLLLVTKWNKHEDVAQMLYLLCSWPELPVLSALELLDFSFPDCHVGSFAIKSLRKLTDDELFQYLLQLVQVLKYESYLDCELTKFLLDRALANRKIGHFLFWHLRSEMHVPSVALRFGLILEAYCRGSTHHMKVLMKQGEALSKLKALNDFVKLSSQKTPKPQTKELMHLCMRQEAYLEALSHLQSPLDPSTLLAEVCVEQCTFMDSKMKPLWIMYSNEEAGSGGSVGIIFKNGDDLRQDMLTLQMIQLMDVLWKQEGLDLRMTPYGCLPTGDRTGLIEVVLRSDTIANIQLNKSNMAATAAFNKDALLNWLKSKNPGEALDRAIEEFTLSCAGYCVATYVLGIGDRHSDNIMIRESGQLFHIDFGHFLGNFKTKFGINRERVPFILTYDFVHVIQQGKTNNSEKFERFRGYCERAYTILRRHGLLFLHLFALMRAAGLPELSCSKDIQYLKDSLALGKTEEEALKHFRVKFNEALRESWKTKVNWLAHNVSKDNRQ
To be noted: at 0.1 µM.

Assay [7] concerns the target T2, Phosphatidylinositol 4,5-bisphosphate 3-kinase catalytic subunit delta isoform (Homo sapiens). The conditions noted are these: at 1 µM.
Assay [8] addresses Phosphatidylinositol 4-kinase beta (Homo sapiens) (UniProt Q9UBF8). To be noted: at 0.1 µM.
The target is the same in assay [9]. To be noted: at 1 µM.
Assay [10] deals with Sphingosine kinase 1 (Homo sapiens) (UniProt Q9NYA1). The conditions noted are these: at 0.1 µM.
Sphingosine kinase 1 (Homo sapiens), sequence (Q9NYA1 whole entry): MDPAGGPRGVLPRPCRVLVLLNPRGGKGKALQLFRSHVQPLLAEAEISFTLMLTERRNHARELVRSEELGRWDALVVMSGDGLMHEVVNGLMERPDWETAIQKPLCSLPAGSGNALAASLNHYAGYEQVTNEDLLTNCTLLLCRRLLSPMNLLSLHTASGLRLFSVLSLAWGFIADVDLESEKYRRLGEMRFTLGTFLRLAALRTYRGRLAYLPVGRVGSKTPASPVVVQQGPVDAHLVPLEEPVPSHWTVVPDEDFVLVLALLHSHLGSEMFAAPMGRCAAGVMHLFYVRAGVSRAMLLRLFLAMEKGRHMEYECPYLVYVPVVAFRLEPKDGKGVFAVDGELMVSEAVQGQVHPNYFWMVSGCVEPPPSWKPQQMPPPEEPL
The target is the same in assay [11]. To be noted: at 1 µM.
The target of assay [12] is T3, Sphingosine kinase 2 (Homo sapiens) (UniProt Q9NRA0).
T3 sequence (whole entry): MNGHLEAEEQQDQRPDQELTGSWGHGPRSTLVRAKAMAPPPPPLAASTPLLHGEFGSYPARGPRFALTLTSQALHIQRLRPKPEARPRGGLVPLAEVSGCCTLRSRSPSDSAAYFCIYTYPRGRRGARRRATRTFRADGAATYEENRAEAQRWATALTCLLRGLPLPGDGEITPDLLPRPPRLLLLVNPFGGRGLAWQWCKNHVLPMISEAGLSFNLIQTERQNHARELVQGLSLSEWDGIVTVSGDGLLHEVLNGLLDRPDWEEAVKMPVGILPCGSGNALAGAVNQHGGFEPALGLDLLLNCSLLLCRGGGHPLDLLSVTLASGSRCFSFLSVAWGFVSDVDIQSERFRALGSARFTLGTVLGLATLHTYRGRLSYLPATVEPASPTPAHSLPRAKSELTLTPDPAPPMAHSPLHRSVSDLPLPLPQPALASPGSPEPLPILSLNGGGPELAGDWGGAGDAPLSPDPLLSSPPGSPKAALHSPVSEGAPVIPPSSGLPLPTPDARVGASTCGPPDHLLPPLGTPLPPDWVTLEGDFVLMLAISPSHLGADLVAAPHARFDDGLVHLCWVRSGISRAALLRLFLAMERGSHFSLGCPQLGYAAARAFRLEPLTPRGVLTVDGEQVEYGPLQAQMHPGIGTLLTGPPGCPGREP
To be noted: at 0.1 µM.

Assay [13] concerns the target T3, Sphingosine kinase 2 (Homo sapiens). The conditions noted are these: at 1 µM.
The target in assay [14] is Casein kinase II subunit alpha (Homo sapiens) (UniProt P68400). To be noted: at 0.1 µM.
Casein kinase II subunit alpha (Homo sapiens), sequence (P68400 whole entry, looked up): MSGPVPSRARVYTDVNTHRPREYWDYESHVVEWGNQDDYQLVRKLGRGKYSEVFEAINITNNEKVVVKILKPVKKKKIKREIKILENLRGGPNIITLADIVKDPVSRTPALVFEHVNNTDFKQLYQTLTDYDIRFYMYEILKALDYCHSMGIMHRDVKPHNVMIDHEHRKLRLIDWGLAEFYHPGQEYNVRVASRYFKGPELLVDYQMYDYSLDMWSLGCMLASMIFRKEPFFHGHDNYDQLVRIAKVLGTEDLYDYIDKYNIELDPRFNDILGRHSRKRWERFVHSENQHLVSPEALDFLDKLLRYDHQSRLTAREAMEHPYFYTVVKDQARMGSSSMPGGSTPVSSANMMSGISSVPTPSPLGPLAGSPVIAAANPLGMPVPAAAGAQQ
For assay [15] the target is unchanged. To be noted: at 1 µM.
In assay [16] the target is T4, Inhibitor of nuclear factor kappa-B kinase subunit alpha (Homo sapiens) (UniProt O15111).
T4 sequence (whole entry): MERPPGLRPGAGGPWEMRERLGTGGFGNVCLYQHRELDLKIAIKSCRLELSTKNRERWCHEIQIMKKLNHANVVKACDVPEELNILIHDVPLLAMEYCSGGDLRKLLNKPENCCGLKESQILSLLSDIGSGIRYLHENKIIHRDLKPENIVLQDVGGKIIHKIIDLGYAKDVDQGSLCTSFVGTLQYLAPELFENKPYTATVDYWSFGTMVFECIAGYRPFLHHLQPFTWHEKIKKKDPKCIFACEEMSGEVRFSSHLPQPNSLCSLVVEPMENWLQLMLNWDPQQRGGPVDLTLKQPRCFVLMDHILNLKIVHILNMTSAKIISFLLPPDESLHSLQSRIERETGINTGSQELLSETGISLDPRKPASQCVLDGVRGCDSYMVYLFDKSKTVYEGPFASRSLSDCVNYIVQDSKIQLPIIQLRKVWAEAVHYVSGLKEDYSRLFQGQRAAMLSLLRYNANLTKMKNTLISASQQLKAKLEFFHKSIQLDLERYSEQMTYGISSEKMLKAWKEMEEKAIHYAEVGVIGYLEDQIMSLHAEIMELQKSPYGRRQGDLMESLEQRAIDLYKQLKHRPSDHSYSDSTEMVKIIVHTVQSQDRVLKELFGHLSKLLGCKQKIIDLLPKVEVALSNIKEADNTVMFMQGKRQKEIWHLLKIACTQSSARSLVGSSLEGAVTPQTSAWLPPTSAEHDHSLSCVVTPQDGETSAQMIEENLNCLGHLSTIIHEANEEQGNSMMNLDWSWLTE
The conditions noted are these: at 0.1 µM.

Assay [17] has as its target T4, Inhibitor of nuclear factor kappa-B kinase subunit alpha (Homo sapiens). The conditions noted are these: at 1 µM.
Assay [18] has as its target T5, Inhibitor of nuclear factor kappa-B kinase subunit beta (Homo sapiens) (UniProt O14920).
T5 sequence (whole entry): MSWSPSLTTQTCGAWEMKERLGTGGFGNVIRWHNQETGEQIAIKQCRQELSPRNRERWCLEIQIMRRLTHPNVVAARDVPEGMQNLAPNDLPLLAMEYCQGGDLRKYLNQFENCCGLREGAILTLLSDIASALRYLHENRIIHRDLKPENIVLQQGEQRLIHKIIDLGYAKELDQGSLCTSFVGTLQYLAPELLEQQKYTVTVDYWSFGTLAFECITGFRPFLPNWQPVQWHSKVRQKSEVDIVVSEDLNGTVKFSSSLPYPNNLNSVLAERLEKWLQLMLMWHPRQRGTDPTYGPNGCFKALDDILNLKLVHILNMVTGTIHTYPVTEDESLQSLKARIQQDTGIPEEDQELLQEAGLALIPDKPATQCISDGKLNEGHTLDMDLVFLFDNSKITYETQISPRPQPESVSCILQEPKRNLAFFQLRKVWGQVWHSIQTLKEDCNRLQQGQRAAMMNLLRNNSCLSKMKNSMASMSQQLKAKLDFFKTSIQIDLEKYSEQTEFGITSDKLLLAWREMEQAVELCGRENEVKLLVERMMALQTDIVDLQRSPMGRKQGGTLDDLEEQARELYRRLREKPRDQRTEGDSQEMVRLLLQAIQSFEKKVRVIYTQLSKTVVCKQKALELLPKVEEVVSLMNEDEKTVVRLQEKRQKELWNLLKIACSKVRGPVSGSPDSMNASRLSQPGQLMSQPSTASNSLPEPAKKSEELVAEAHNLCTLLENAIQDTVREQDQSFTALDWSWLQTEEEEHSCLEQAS
The conditions noted are these: at 0.1 µM.

The target in assay [19] is T5, Inhibitor of nuclear factor kappa-B kinase subunit beta (Homo sapiens). To be noted: at 1 µM.
The target of assay [20] is T6, Inhibitor of nuclear factor kappa-B kinase subunit epsilon (Homo sapiens) (UniProt Q14164).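 Also: mean inhibition of IKKε reported, from the GSK PKIS dataset.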
T6 sequence (whole entry): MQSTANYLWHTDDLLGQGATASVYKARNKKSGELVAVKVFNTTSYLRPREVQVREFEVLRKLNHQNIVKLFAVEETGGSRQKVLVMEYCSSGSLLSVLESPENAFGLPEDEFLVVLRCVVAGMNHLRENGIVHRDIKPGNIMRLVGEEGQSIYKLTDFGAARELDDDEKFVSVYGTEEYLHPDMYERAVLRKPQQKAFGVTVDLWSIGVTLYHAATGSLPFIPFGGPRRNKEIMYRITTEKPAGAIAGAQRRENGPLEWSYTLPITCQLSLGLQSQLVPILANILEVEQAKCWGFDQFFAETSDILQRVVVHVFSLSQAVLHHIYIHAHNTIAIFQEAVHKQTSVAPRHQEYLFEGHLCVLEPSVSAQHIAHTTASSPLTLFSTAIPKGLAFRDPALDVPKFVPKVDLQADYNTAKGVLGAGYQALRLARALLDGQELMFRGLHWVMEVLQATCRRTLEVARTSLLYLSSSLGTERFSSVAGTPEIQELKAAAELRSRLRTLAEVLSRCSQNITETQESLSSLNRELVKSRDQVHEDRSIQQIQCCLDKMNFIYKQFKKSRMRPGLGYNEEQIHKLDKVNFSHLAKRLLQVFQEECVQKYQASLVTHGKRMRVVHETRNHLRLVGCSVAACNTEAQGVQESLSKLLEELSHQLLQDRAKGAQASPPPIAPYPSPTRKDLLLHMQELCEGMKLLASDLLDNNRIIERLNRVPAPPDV
The conditions noted are these: at 0.1 µM.

SMILES strings stand for the structures.

Phosphatidylinositol 4-kinase beta (Homo sapiens), sequence (Q9UBF8 2-816 limits assumed): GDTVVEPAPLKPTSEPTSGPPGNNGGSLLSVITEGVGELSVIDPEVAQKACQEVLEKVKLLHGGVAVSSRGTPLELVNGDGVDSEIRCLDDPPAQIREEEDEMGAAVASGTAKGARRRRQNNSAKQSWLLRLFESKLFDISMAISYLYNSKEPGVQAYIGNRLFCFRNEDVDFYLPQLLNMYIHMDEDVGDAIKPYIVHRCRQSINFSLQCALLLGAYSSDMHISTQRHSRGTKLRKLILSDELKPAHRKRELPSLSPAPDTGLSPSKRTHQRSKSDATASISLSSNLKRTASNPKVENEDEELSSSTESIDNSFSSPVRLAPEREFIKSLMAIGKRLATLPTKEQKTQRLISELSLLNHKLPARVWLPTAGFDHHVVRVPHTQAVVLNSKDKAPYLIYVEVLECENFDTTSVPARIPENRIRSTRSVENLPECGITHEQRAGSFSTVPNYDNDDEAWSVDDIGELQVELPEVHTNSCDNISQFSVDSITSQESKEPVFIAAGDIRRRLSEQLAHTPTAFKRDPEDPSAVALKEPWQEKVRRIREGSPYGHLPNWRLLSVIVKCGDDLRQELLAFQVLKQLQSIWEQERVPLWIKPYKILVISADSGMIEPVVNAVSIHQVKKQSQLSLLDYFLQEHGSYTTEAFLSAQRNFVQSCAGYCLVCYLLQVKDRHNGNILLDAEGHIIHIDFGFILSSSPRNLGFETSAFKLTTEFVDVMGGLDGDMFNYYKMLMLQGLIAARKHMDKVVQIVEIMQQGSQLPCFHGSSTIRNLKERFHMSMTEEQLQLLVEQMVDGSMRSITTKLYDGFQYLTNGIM
SRSF protein kinase 1 (Homo sapiens), sequence (Q96SB4 whole entry): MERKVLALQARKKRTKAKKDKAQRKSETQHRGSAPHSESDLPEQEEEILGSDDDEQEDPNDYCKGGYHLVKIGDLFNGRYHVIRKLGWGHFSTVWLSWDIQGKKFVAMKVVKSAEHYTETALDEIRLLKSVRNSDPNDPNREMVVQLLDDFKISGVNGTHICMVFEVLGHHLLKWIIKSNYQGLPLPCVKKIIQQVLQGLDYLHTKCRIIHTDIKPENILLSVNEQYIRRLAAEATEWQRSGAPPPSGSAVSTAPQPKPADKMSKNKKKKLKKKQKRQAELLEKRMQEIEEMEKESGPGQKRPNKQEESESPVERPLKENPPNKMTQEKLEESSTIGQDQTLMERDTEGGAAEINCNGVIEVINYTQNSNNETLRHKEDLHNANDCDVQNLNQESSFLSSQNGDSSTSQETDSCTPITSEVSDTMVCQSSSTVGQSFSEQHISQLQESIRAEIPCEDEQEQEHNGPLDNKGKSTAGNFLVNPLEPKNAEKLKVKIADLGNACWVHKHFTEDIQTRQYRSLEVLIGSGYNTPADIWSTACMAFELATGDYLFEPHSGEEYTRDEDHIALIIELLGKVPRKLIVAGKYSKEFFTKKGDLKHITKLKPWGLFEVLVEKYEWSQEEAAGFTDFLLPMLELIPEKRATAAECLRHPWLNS
Phosphatidylinositol 4,5-bisphosphate 3-kinase catalytic subunit alpha isoform (Homo sapiens), sequence (P42336 whole entry, canonical isoform): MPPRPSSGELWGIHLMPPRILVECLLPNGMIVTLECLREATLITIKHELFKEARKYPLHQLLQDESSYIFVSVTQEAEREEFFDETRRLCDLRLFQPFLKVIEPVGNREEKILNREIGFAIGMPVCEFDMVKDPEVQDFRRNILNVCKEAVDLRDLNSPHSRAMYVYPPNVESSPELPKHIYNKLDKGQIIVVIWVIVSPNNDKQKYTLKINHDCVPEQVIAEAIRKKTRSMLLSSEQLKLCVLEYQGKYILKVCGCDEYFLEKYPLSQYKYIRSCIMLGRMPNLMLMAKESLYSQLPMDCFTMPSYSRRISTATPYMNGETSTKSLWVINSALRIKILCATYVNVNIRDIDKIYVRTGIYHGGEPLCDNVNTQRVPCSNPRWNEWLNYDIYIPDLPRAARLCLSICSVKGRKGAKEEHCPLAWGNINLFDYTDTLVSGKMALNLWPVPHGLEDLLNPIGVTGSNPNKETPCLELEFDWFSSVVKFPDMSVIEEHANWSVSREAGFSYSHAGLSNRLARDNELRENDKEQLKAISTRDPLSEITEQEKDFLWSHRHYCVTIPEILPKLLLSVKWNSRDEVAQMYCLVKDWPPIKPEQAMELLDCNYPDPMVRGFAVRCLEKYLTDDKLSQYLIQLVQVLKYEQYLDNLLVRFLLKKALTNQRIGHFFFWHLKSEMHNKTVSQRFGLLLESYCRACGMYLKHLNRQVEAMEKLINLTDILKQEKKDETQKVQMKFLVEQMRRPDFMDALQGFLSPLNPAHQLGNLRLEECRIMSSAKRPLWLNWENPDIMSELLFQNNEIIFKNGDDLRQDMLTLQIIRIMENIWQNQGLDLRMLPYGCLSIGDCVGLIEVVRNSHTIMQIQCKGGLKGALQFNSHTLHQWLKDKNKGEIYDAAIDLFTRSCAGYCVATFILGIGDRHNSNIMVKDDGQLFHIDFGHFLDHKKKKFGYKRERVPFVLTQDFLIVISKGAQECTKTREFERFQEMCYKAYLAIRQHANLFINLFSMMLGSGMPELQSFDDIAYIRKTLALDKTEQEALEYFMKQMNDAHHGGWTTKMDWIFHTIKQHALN

On to `C#Cc1cccc(Nc2ncnc3ccc(OCCCCNCCS(C)(=O)=O)cc23)c1`, for which the inhibition in assay [1] was 3.54%; in assay [2] it was -1.38%; in [3], -0.94%; in assay [4] it was 5%; in assay [5], 4.83%; in [6] it was 2.6%. For the same compound, the inhibition in assay [7] was 5.7%; in [8], -2.49%; in assay [9] it was -1.03%; in [10] it was 5.65%; in assay [11], -0.99%; in assay [12] it was -0.09%. The inhibition in [13] was 0.04%; in assay [14], 4.02%; in [15] it was 9.21%; in [16], 5.89%; in assay [17] it was 12.2%; in assay [18], 6.73%. In addition, the figures for the inhibition in assay [19] and in assay [20] were 9.06% and 7.86%, respectively.

Consider `CN(C)c1ccc2c(c1)/C(=C/Nc1ccc(S(N)(=O)=O)cc1)C(=O)N2`, for which the inhibition is 1.82% in assay [1]; -1.68% in assay [2]; -2.04% in assay [3]; 0.45% in assay [4]; 4.82% in [5]; 0.7% in [6]. Further, the inhibition was 4.54% in assay [7]; -6.01% in assay [8]; 3.23% in assay [9]; 3.41% in [10]; -2.05% in [11]; 0.7% in assay [12]. Moreover, the inhibition in assay [13] worked out at 0.06%; in assay [14], 2.93%; in assay [15], 18%; in [16], 1.67%; in assay [17], 6.64%; in assay [18] it was 2.49%. The results for the inhibition in assay [19] and in assay [20] were 1.1% and 4.67%, respectively.

In general, inhibition refers to the relative decrease from the control value, in per cent.

Source of the values: ChEMBL document CHEMBL1961873, “Compounds: GSK PKIS; Assays: Nanosyn kinase panel” (2012).
